# Measured values from PubChem BioAssay.
# Active and inactive are the calls of the source. Unless noted, the rule behind the calls is not given here.
# What was measured:
# [1] = tested on: Wnt5a (protein binding on small-molecule microarray); test: Wnt5a binders on small-molecule microarray, primary screen, biophysical, 635/667 nm fluorescence (AID 1142); settings: 635 nm fluorescence, higher = more signal;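 note: fluorescence read at 667 nm with signal to noise per printed feature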
# [2] = cell viability in Huh7 cells, primary screen, cytotoxicity control for HCV replication inhibitor project, CellTiter-Glo luminescence, basal, 48 h (AID 1143); settings: Huh7 HCV replicon, higher = more signal, called active from +8 up or from −8 down;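 note: Huh7 hepatoma cells carrying a hepatitis C replication reporter with no stimulus; test concentration not given here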
# [3] = P. aeruginosa biofilm formation inhibitors, primary screen, PAO1 strain, BacTiter-Glo luminescence, LB-PBS (AID 1144); settings: 12 h, higher = more signal
# [4] = CREB reporter modulators without forskolin, primary screen, cell-based, PC12, CRE-LacZ reporter, unstimulated (AID 1145); settings: no forskolin, luminescence, 4.5 h, higher = more signal, called active from +8 up or from −8 down
# [5] = CREB reporter modulators under forskolin, primary screen, cell-based, PC12, CRE-LacZ reporter, forskolin-stimulated (AID 1146); settings: luminescence, 4.5 h, higher = more signal, called active from +8 up or from −8 down;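 note: PC12 cells with 6xCRE LacZ reporter stimulated by forskolin 10 µM; beta-galactosidase reporter signal reflecting CREB driven transcription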
# [6] = target: Streptavidin (Streptomyces avidinii) (UniProt P22629); test: streptavidin binders on small-molecule microarray, primary screen, artefact control for SMM compound annotation, biophysical, 635/667 nm fluorescence (AID 1147); settings: streptavidin binding, higher = more signal;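 note: signal reflects streptavidin binding to arrayed compounds as a control protein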
# [7] = small-molecule binders of probe aInhba, primary screen, biochemical, small-molecule microarray, 635/667 nm fluorescence (AID 1148); settings: higher = more signal;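 note: score merges 667nm spot fluorescence with signal-to-noise for antibody binding to printed compounds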
# Torsin-1A (Homo sapiens) [8] = target: Torsin-1A (Homo sapiens) (UniProt O14656); test: torsin A binders from cell lysate, primary screen, small-molecule microarray, wild-type, 635/667 nm (AID 1149); settings: COS7 hTOR1A-WT lysate, 635 nm fluorescence, higher = more signal
# Torsin-1A (Homo sapiens) [9] = target: Torsin-1A (Homo sapiens) (UniProt O14656); test: small-molecule binders of mutant TOR1A in lysate, primary screen, cell lysate, small-molecule microarray, COS7 lysate, 635/667 nm fluorescence (AID 1150); settings: COS7 hTOR1A mutant lysate, 635 nm fluorescence, higher = more signal;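 note: score pools 667 nm emission and signal to noise measuring lysate protein binding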
# [10] = tested on: Sonic hedgehog protein (Shh); test: small-molecule binders of Shh protein, primary screen, biochemical, small-molecule microarray, 635/667 nm fluorescence (AID 1151); settings: small-molecule microarray binding, 635 nm fluorescence; higher = more signal;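 note: Shh protein binding to compounds spotted on small-molecule microarray slides; score combines spot fluorescence intensity with signal-to-noise across triplicate slides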
# Sequence of Streptavidin (Streptomyces avidinii) (P22629 whole entry, looked up): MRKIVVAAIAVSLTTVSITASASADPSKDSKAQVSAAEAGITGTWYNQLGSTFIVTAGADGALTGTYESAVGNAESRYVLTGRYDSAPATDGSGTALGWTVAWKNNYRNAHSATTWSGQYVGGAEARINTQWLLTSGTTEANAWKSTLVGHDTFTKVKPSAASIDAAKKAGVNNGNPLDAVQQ
# Sequence of Torsin-1A (Homo sapiens) (O14656 whole entry, looked up): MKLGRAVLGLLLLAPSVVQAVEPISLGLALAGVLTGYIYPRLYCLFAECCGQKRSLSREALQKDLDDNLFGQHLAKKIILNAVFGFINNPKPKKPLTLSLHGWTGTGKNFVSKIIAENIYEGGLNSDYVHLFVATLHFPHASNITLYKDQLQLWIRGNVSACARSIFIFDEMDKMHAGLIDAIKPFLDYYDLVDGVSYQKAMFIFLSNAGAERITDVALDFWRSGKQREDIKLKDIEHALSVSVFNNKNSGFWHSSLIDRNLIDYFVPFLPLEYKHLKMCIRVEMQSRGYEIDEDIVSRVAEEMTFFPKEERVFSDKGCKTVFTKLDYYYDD
SMILES,composite z-score [1],z-score [2],z-score [3],z-score [4],z-score [5],composite z-score [6],composite z-score [7],composite z-score (Torsin-1A (Homo sapiens) [8]),composite z-score (Torsin-1A (Homo sapiens) [9]),composite z-score [10]
COCCOC(=O)N1C(=O)[C@@]2(c3cc(C#CCNC(N)=O)ccc31)[C@H](c1ccc(O)cc1)N1[C@H](c3ccccc3)[C@H](c3ccccc3)OC(=O)[C@H]1[C@@H]2C(=O)NC[C@H](O)c1ccccc1,0.545,0.123 (inactive),0.00448 (inactive),-0.606 (inactive),-0.197 (inactive),-0.0027,0.415,0.76,0.353,1.75
CCOC(=O)C[C@H]1[C@H](OC(=O)Cc2ccc3c(c2)OCO3)[C@@H](NC(=O)C2CCCCC2)c2cc(OCCCO)ccc2N1C(=O)Cc1ccc(OC)cc1,0.142,-1.15 (inactive),-0.0589 (inactive),6.93 (inactive),-0.943 (inactive),0.219,0.0301,0.146,0.511,0.541
C=CCC(OC(C)=O)[C@@H]1[C@@H](N(Cc2cccc3ccccc23)C(=O)c2cccc3ccccc23)c2cc(OCCCO)ccc2N1C(=O)c1ccc2ccccc2n1 (stereo not given in full),-0.0721,-1.66 (inactive),0.603 (inactive),0.265 (inactive),0.446 (inactive),0.193,-0.0791,-0.309,-0.297,0.832
O=C(NCc1ccccc1)[C@]1(CCS(=O)(=O)c2ccccc2)N=C(c2ccc(OCCCO)cc2)O[C@@H]1c1ccccc1,0.721,-2.63 (inactive),-0.422 (inactive),-1.04 (inactive),0.0925 (inactive),0.959,0.111,0.129,0.585,0.16
